# Measurements as given in PubChem BioAssay (NCATS).
# Results filed as inconclusive are left out. Where a call stands in place of a potency, no number is given. Calls of active or inactive are those of the source. Calls come from the whole dose curve; as a rule, active = well fitted curve in the direction sought with a large enough effect; inconclusive = small, poorly fitted or top-dose-only effect, or another doubt; inactive = no such curve, though single readings can be large; an effect the other way counts as inactive or inconclusive.
# Test system: not listed separately
# Assay: HepG2 viability counterscreen (readout 2: ATP content) against the NCATS DSHEA and TCM libraries (AID 1794840)
# Conditions: ATP content luminescence; series mostly up to 27.3 µM
# Method in brief: (§1)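 HepG2 cells, 1,000/well, attached ~4 h, then exposed ~24 h at 37C to substances. Protease activity read by fluorescence of 25 uM GF-AFC (Ex/Em 380/510 nm) after 30 min; ATP then by CellTiter-Glo luminescence.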
row,Compound,outcome
1,O=C(O)c1cc(O)c(O)c(O)c1,inactive
2,CCCCCCCCCCCCCCCCCC(=O)O,inactive
3,C[S+](CC[C@H](N)C(=O)O)C[C@H]1O[C@@H](n2cnc3c(N)ncnc32)[C@H](O)[C@@H]1O (some centres not stated),inactive

# Test system: not listed separately
# Assay: HepG2 viability counterscreen (readout 1: protease activity) against the NCATS DSHEA and TCM libraries (AID 1794841);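 note: cells exposed to compounds for about 24 h before the protease read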
# Conditions: qHTS concentration series; series mostly up to 27.3 µM
# Method in brief: as §1
row,Compound,outcome
1,O=C(O)c1cc(O)c(O)c(O)c1,inactive
2,CCCCCCCCCCCCCCCCCC(=O)O,inactive
3,C[S+](CC[C@H](N)C(=O)O)C[C@H]1O[C@@H](n2cnc3c(N)ncnc32)[C@H](O)[C@@H]1O (some centres not stated),inactive

# Target: Metallo-beta-lactamase type 2 (Klebsiella pneumoniae) (UniProt C7C422)
# Sequence (C7C422 whole entry, looked up): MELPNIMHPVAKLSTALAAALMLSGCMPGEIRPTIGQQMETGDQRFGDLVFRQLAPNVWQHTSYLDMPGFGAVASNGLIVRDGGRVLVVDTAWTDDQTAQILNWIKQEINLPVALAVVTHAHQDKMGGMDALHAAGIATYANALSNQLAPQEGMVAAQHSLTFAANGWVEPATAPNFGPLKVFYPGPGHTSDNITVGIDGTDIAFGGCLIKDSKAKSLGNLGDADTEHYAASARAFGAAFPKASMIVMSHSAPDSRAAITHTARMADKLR
# Assay: qHTS to identify inhibitors of the New Delhi Metallo-beta-lactamase (NDM): assay validation screen against the NCATS LOPAC Collection (AID 1794843)
# Conditions: NDM-1 enzyme, nitrocefin hydrolysis, absorbance 485 nm; series mostly up to 38.4 µM
# Method in brief: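 Absorbance at 485 nm from nitrocefin turnover (50 uM solution added), read at plateau, gives the read-out. Compounds in DMSO were incubated first with 2 nM final NDM-1 in pH 7.0 HEPES buffer containing 1 uM ZnSO4 and 0.01% Tween20.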
row,Compound,Potency
1,NC[C@@H]1O[C@H](C23CC4CC(CC(C4)C2)C3)Cc2c1ccc(O)c2O,inactive
2,Clc1ccc(N2CCN(Cc3cc4ccccn4n3)CC2)cc1,inactive
3,CCNC(=O)[C@H]1O[C@@H](n2cnc3c(N)nc(NCCc4ccc(CCC(=O)O)cc4)nc32)[C@H](O)C1O (some centres not stated),inactive
4,Cc1cc(NC(=O)Nc2ccc3c(ccn3C)c2)sn1,inactive
5,COC1=C(OC)C(=O)c2ccccc2C1=O,inactive
6,O=C1/C(=C/c2ccsc2)CC/C1=C\c1cccs1,inactive
7,COc1ccc(/C=C/c2nc(NCCCN(C)C)c3ccccc3n2)cc1,inactive
8,C[N+]1(C)CCC(OC(=O)C(c2ccccc2)c2ccccc2)CC1,inactive
9,NC(=O)C1=CN(C2OC(COP(=O)(O)OP(=O)(O)OC[C@H]3O[C@@H](n4cnc5c(N)ncnc54)[C@H](OP(=O)(O)O)[C@@H]3O)C(O)C2O)C=CC1 (some centres not stated),inactive
10,CC(C)NC[C@H](O)COc1cccc2[nH]ccc12,inactive
11,COc1cc(SC)ccc1C(=O)N1CCC(Cc2ccccc2)CC1,inactive
12,COc1cc(C(O)CO)ccc1OS(=O)(=O)O (configuration not stated),inactive
13,N=c1ccn2c(n1)O[C@H]1[C@H](O)[C@@H](CO)O[C@H]12,inactive
14,CCN1/C(=C/C(C)=O)Sc2ccc(OC)cc21,inactive
15,COc1cc(OC)c(/C=C2/C(=O)Nc3ccccc32)c(OC)c1,inactive
16,S=C(S)OC1CC2CC1C1CCCC21 (configuration not stated),inactive
17,NC[C@H]1O[C@@H](n2cnc3c(N)ncnc32)[C@H](O)[C@@H]1O,inactive
18,O=C(CCSCc1ccco1)NNC(=O)N1Cc2ccccc2Oc2ccc(Cl)cc21,inactive

row,Compound,Potency
1,Nc1nc(Nc2ccccc2)nc2c1ncn2[C@@H]1O[C@H](CO)[C@@H](O)[C@H]1O,inactive
2,N[C@H](CCCP(=O)(O)O)C(=O)O,inactive
3,Oc1cc2c(cc1O)CN(C(=S)NCCc1ccc(Cl)cc1)CCC2,inactive
4,COc1ccc(Br)cc1S(=O)(=O)NC(=O)/C=C/c1ccccc1Cc1ccc2ccccc2c1,inactive
5,Nc1ccn([C@@H]2O[C@H](CO)[C@@H](O)[C@@H]2O)c(=O)n1,inactive
6,Oc1cc(O)cc(/C=C/c2ccc(O)c(O)c2)c1,inactive
7,O=C(O)CC1CCCc2ccccc2C1O (configuration not stated),inactive
8,O=C1NCc2c1c1c3ccccc3[nH]c1c1[nH]c3ccccc3c21,inactive
9,O=C(c1ccc(Cl)cc1)N1CCN(c2ccc([N+](=O)[O-])c3ncccc23)CC1,inactive
10,O=C1NC(=O)c2c1c(-c1ccccc1)cc1[nH]c3ccc(O)cc3c21,inactive
11,O=C(O)CNC(=O)C(CS)Cc1ccccc1 (configuration not stated),inactive
12,CC(C)Cc1ccc([C@H](C)C(=O)O)cc1,inactive
13,Nc1nc(OCC2CCCCC2)c2[nH]cnc2n1,inactive
14,CC12C(=O)OC(=O)C1(C)C1CCC2O1 (configuration not stated),inactive
15,Cn1c(=O)c(-c2c(Cl)cccc2Cl)cc2cnc(Nc3ccc(N4CCOCC4)cc3)nc21,inactive
16,Nc1nc(Cl)nc2c1ncn2[C@@H]1O[C@H](CO)[C@@H](O)[C@H]1O,inactive
17,CN(C)c1nc(N)c(C(=O)N=C(N)N)nc1Cl,inactive

# Target: Glutathione peroxidase 1 (Homo sapiens) (UniProt P07203)
# Sequence (P07203 whole entry, looked up): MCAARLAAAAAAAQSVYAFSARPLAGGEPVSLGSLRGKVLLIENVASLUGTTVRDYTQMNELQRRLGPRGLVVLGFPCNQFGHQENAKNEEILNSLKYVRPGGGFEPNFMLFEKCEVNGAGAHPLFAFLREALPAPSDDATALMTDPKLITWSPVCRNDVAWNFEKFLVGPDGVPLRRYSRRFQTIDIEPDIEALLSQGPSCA
# Assay: Primary qHTS Assay for Inhibitors of Recombinant Selenoprotein Glutathione Peroxidase 1 (GPX1) (AID 1845191); note: nearly all actives have a fitted effect of over 65% in size
# Conditions: recombinant GPX1, GR-coupled NADPH fluorescence, 15 min; series mostly up to 48.8 µM
# Method in brief: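 GR-coupled assay: compounds preincubated 30 min at room temperature with GPX1, then reaction started with CHP; final 10 nM GPX1, 1 mM GSH, 0.5 mM CHP, 0.5 mM NADPH, 100 nM GR, 0.01% BSA, pH 7.5 Tris buffer. NADPH fluorescence (340/450 nm) read at 0 and 15 min.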
row,Compound,Potency
1,NC[C@@H]1O[C@H](C23CC4CC(CC(C4)C2)C3)Cc2c1ccc(O)c2O,inactive
2,Clc1ccc(N2CCN(Cc3cc4ccccn4n3)CC2)cc1,inactive
3,CCNC(=O)[C@H]1O[C@@H](n2cnc3c(N)nc(NCCc4ccc(CCC(=O)O)cc4)nc32)[C@H](O)C1O (some centres not stated),inactive
4,Cc1cc(NC(=O)Nc2ccc3c(ccn3C)c2)sn1,inactive
5,COC1=C(OC)C(=O)c2ccccc2C1=O,inactive
6,O=C1/C(=C/c2ccsc2)CC/C1=C\c1cccs1,inactive
7,COc1ccc(/C=C/c2nc(NCCCN(C)C)c3ccccc3n2)cc1,inactive
8,C[N+]1(C)CCC(OC(=O)C(c2ccccc2)c2ccccc2)CC1,inactive
9,NC(=O)C1=CN(C2OC(COP(=O)(O)OP(=O)(O)OC[C@H]3O[C@@H](n4cnc5c(N)ncnc54)[C@H](OP(=O)(O)O)[C@@H]3O)C(O)C2O)C=CC1 (some centres not stated),inactive
10,CC(C)NC[C@H](O)COc1cccc2[nH]ccc12,inactive
11,CCCCCCCCCCCCCCCCCC(=O)O,inactive
12,COc1cc(SC)ccc1C(=O)N1CCC(Cc2ccccc2)CC1,inactive
13,COc1cc(C(O)CO)ccc1OS(=O)(=O)O (configuration not stated),inactive
14,N=c1ccn2c(n1)O[C@H]1[C@H](O)[C@@H](CO)O[C@H]12,inactive
15,CCN1/C(=C/C(C)=O)Sc2ccc(OC)cc21,inactive
16,COc1cc(OC)c(/C=C2/C(=O)Nc3ccccc32)c(OC)c1,inactive
17,S=C(S)OC1CC2CC1C1CCCC21 (configuration not stated),inactive
18,NC[C@H]1O[C@@H](n2cnc3c(N)ncnc32)[C@H](O)[C@@H]1O,inactive

row,Compound,Potency
1,O=C(CCSCc1ccco1)NNC(=O)N1Cc2ccccc2Oc2ccc(Cl)cc21,inactive
2,Nc1nc(Nc2ccccc2)nc2c1ncn2[C@@H]1O[C@H](CO)[C@@H](O)[C@H]1O,inactive
3,N[C@H](CCCP(=O)(O)O)C(=O)O,inactive
4,Oc1cc2c(cc1O)CN(C(=S)NCCc1ccc(Cl)cc1)CCC2,inactive
5,COc1ccc(Br)cc1S(=O)(=O)NC(=O)/C=C/c1ccccc1Cc1ccc2ccccc2c1,inactive
6,Nc1ccn([C@@H]2O[C@H](CO)[C@@H](O)[C@@H]2O)c(=O)n1,inactive
7,Oc1cc(O)cc(/C=C/c2ccc(O)c(O)c2)c1,inactive
8,O=C(O)CC1CCCc2ccccc2C1O (configuration not stated),inactive
9,O=C1NCc2c1c1c3ccccc3[nH]c1c1[nH]c3ccccc3c21,inactive
10,O=C(c1ccc(Cl)cc1)N1CCN(c2ccc([N+](=O)[O-])c3ncccc23)CC1,inactive
11,O=C1NC(=O)c2c1c(-c1ccccc1)cc1[nH]c3ccc(O)cc3c21,inactive
12,O=C(O)CNC(=O)C(CS)Cc1ccccc1 (configuration not stated),inactive
13,CC(C)Cc1ccc([C@H](C)C(=O)O)cc1,inactive
14,Nc1nc(OCC2CCCCC2)c2[nH]cnc2n1,inactive
15,CC12C(=O)OC(=O)C1(C)C1CCC2O1 (configuration not stated),inactive
16,Cn1c(=O)c(-c2c(Cl)cccc2Cl)cc2cnc(Nc3ccc(N4CCOCC4)cc3)nc21,inactive
17,Nc1nc(Cl)nc2c1ncn2[C@@H]1O[C@H](CO)[C@@H](O)[C@H]1O,inactive
18,CN(C)c1nc(N)c(C(=O)N=C(N)N)nc1Cl,inactive
